From ChEMBL document CHEMBL3988442, “University of Dundee, Small-Polar-MMV Screening Library” (2021) come the findings set out here.

The target of this test is AMP-activated protein kinase, AMPK (Homo sapiens) (UniProt P54646+O43741+P54619+Q9UGJ0+Q9Y478+Q13131+Q9UGI9). Nature of the test: AMP-dependent Kinase enzyme assay. An in vitro enzyme assay that detects ADP turnover that is directly proportional to AMPK activity. This uses naive AMPK that is activated during the assay with MK-8722. The test is classed as functional. Also noted: scale not given: direction of the effect not stated beside the values. To be noted: 30 µM.
Regarding `CCc1oc(C(=O)N[C@@H]2c3ccccc3C[C@@H]2O)cc1C`, the Percent Effect is -3%.

As for `Cc1c(NC(=O)CN(C)S(C)(=O)=O)cccc1OC1CCCC1`, the Percent Effect is -0.429%.

As to `CC(CNC(=O)c1cc(Cn2cnc3ccccc32)[nH]n1)N1CCCC1` (centres undefined), the Percent Effect is -5.09%.

With `CCCn1nnnc1CN(CC)CC1COc2ccccc2O1` (centres undefined), the Percent Effect is 1.1%.

Regarding `COCCN(Cc1nccs1)c1nc2c(s1)c(C)nn2C`, the Percent Effect was -10%.

Regarding `CCNC(=O)CN(CC)C(=O)c1csc(Cc2ccccc2F)n1`, the Percent Effect is 4.98%.

Consider `C[C@@H]1CN(c2ccc(Cl)cn2)C[C@@]1(O)C1CC1`, for which the Percent Effect turned out to be 5.94%.

Take `CCSc1ncc(CN2CCN(c3ccc(C#N)cc3)C(=O)C2)cn1`: the Percent Effect turned out to be 2.89%.

As for `CC(C)(C)NC(=O)CNc1ccc(Br)cn1`, the Percent Effect came to 7.07%.

Regarding `CN(CCCOc1ccccc1Cl)C(=O)CN1C[C@@H]2CC[C@H](CC1=O)N2`, the Percent Effect amounted to 10.1%.

With `CN(Cc1ccccc1F)Cc1cc2c(cc1Br)OCCO2`, the Percent Effect is -3.17%.

For the compound `COc1ccc2c(c1)Cc1c-2nc(N)c(C#N)c1C1CCOC1` (centres undefined), the Percent Effect was -32.8%.

`CCSCc1cccc(NCc2cccnc2)c1`: the Percent Effect amounted to 5.73%.

As for `CN(Cc1nc(C2CC2)no1)C1CCS(=O)(=O)C1` (centres undefined), the Percent Effect came out at 2.02%.

As for `Cc1nn(C2CCCCC2)c2nc(C(C)(C)CN3CCOCC3)[nH]c12`, the Percent Effect came to 12%.

On to `CCCc1noc(C[S+]([O-])CC(=O)NCc2ccccc2)n1` (centres undefined), for which the Percent Effect was -0.224%.

Consider `Cc1ccc(S(=O)(=O)N(C)CC(C)O)c(F)c1` (centres undefined), for which the Percent Effect came to 8.59%.

As for `Cn1ccc(C(=O)N2CCCCC2c2cc(CCO)[nH]n2)n1` (centres undefined), the Percent Effect came out at 30.2%.

In the case of `CC(C)c1nnc(CN2CC(n3cccn3)Cc3ccccc32)o1` (centres undefined), the Percent Effect was -5.15%.
